This is a sample that favours compounds with a hit; in the whole collection about 7.4% have one here.
NPR1 antag = blocks ANP-stimulated signaling of human Npr1 receptor. P16066. HEK293 hNpr1 GloSensor cGMP, ANP-stimulated luminescence. Potency, µM (series often up to 46.3 µM), most hits filed as inhibitors. actives 1.6% (n = 76,000); calls by dose curve; note: nearly all actives have a fitted effect of over 60% in size
Target sequence (P16066 whole entry, looked up): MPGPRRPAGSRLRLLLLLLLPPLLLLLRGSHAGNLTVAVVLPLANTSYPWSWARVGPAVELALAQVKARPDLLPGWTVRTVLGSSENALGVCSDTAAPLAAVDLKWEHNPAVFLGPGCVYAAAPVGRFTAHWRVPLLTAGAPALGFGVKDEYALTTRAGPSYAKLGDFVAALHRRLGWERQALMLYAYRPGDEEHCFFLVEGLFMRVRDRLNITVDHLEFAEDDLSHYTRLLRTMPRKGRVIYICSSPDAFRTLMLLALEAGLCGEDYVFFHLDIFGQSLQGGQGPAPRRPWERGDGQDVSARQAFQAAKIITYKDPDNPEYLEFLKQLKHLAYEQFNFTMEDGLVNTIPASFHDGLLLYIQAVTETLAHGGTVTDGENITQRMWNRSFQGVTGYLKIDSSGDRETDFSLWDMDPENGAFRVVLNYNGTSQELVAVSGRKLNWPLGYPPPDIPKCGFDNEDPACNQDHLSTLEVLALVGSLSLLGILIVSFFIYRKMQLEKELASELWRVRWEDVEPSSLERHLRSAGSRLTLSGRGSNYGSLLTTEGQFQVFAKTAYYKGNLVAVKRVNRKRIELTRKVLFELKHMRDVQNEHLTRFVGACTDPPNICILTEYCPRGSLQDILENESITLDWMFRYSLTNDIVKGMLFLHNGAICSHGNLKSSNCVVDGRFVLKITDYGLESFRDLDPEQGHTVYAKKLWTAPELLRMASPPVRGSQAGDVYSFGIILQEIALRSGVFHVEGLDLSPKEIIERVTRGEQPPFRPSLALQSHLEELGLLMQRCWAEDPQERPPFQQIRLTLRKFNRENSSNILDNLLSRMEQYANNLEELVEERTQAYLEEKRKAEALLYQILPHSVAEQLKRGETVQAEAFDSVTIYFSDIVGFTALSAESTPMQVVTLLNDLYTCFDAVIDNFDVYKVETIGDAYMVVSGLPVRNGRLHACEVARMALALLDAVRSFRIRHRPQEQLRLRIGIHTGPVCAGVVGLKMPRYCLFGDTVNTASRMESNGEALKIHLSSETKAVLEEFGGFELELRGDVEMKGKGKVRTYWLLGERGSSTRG
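HEK293 cells stably expressing human Npr1 and cGMP GloSensor pGS-40F, loaded 2 h with 2% GloSensor reagent, given compound 30 min at room temperature. Luminescence read before and 20 min after 0.1 nM hNppA.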
Luciferase inh = blocks purified firefly luciferase enzyme activity | P08659 | purified P. pyralis luciferase, luminescence, biochemical | Potency, µM (titrated, usually from 115 µM), hits mostly inhibitors | actives 2.5% (n = 76,000) | AID 1347043; note: nearly all actives have a fitted effect of over 65% in size
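Biochemical qHTS: compound (6-point titration) added to 10uM D-luciferin plus 10uM ATP in Tris acetate pH 7.5 buffer with Mg, Tween-20 and BSA, then purified enzyme at 10nM; light output imaged.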
3T3 cytotox = NIH 3T3 cell cytotoxicity; NIH 3T3 viability, CellTiter-Glo ATP luminescence, 48-72 h; Potency, µM (titrated, usually from 96.7 µM), actives largely listed as inhibitors; actives 4.3% (n = 94,000); AID 1345082; note: nearly all actives have a fitted effect of over 55% in size
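Luminescent ATP readout (CellTiter-Glo, 10 min RT) after 48 or 72 hr compound exposure of NIH 3T3 cells seeded at 400 cells/well in 1536-well format; quantitative HTS.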
SNCA viab count = reduces viability of HEK-293 SNCA reporter cells | HEK-293-SNCA-luc viability, GF-AFC fluorescence, 24 h | Potency, µM (highest dose often 57.1 µM), most hits filed as cytotoxic | actives 0.12% (n = 150,000); note: nearly all actives have a fitted effect of over 30% in size
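Cytotoxicity counterscreen: after 24 h compound treatment of genome-edited SNCA-luciferase HEK-293 cells, live-cell protease substrate GF-AFC read by fluorescence after 30 min; activity scaled between DMSO (0%) and medium-only (-100%), curves Hill-fitted.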
HEK293 tox = cytotoxic compounds in HEK 293 cells; actives 6.6% (n = 94,000); AID 1345083; Potency, µM (top dose mostly 115 µM), usual class: inhibitors; HEK 293 viability, ATP luminescence (CellTiter-Glo), 48-72 h; note: nearly all actives have a fitted effect of over 60% in size
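Cells seeded first (HEK 293, 250 cells/well), then compound added by pintool. Incubation ran 48 or 72 hr at 37 degree Celsius. CellTiter-Glo was added and luminescence imaged after 10 min at room temperature.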
SNCA expr inh = reduces expression of the alpha-synuclein gene. HEK-293 SNCA-luciferase knock-in, luminescence, 24 h. Potency, µM (highest dose often 57.2 µM), usual class: inhibitors. actives 0.17% (n = 140,000); note: nearly all actives have a fitted effect of over 45% in size
Hits are given with their value; i = inactive; ? = inconclusive; nt = no result given; [ ] = dose if it differs, or a comment. Unless noted, calls come from the whole dose curve; as a rule, active = well fitted curve in the direction sought with a large enough effect; inconclusive = small, poorly fitted or top-dose-only effect, or another doubt; inactive = no such curve, though single readings can be large; an effect the other way counts as inactive or inconclusive.

SMILES | NPR1 antag | Luciferase inh | 3T3 cytotox | SNCA viab count | HEK293 tox | SNCA expr inh
COc1ccc(-c2cc(N3CCN(C(=O)Cc4ccc(Br)cc4)CC3)n[nH]2)cc1 | ? | i | i | i | i | i
CC(C)CCN1CCC2(CC1)OC(=O)N(Cc1ccc(O)cc1)C2(C)c1ccccc1 (stereo not given) | i | i | 89µM | i | ? | i
COc1ccc(F)cc1-c1ccc(CN2CCC(NC(=O)c3ccc(NC(C)=O)cc3)C2)cc1 (stereo not given) | nt | nt | 20µM | nt | ? | nt
C#CCNC(=O)c1nc2cccnc2n(Cc2ccccc2)c1=O | nt | nt | i | i | ? | i
C[C@@H]1CN(CC(=O)N2CC(C)(C)c3ncc(Cc4ccc(F)cc4)cc32)[C@@H](CN2CCOC[C@H]2C)CN1 | nt | nt | nt | i | nt | i
O=C1CC2(CCN(Cc3ccc(F)cc3)CC2)Oc2ccccc2N1c1ccccc1 | i | i | ? | i | 50.1µM | i
O=c1c2nc(-c3ccccc3)ccc2ncn1-c1ccc(F)cc1F | i | i | 28µM | i | ? | i
Cc1cc(C)cc(-c2ccc(CN3CCCC(N[S+](C)(=O)[O-])C3)cc2)c1 (stereo not given) | nt | nt | ? | i | 40µM | i
O=C1Nc2ccccc2CC12CCN(Cc1ccc(Cl)cc1)CC2 | nt | nt | ? | i | 89.1µM | i
O=C(Nc1ccc2c(c1)OCCO2)N1CCCC1c1nc(CCOCC2CCCC2)no1 (stereo not given) | i | ? | i | i | ? | i
CN1CCN(C(=O)c2cc3n(n2)CC(c2ccc(Br)cc2)OC3)CC1 (stereo not given) | i | i | ? | i | 40µM | i
Cc1cccc(-c2cccc(CN3CCC(NC(=O)NC4CCCC4)CC3)c2)c1 | nt | nt | ? | ? | i | i
O=C(c1nc(-c2ccc(Cl)cc2)c2ccccn12)N1CCCC1 | i | 44.7µM | ? | i | ? | i
COCC1CN(C2CCC2)CC12CCN(C(=O)c1ccccc1C)CC2 (stereo not given) | i | i | ? | i | ? | i
O=C(c1ccc(-c2ncc3cnc(-c4ccccc4)cn23)cc1)N1CCS(=O)(=O)CC1 | i | i | ? | i | i | i
O=C(Cc1ccc(F)cc1)NCc1nnc2c(-c3nc(C4CC4)no3)cccn12 | i | i | i | i | i | ?
Cc1ccc(CNC(=O)c2ccc(-c3ccc(N4CCCCC4)nc3)cc2)o1 | i | 14µM | i | i | ? | i
O=C(Cc1cccs1)N1CCOc2ccc(CN3CCc4ccccc4C3)cc2C1 | i | i | ? | ? | ? | i
Cc1ccc(CC(=O)N2CCCN(c3cc(-c4ccc(C)c(C)c4)[nH]n3)CC2)cc1 | ? | i | 32µM | i | 32µM | ?
Cc1ccncc1-c1c(C)nn2c1N(Cc1cccc(OC(F)(F)F)c1)CCC2 | ? | i | ? | ? | 32µM | ?
CN1CC(=O)N(C2CCCNCC2)Cc2c(NC3CCC3)ncnc21 (stereo not given) | nt | nt | i | i | i | i
O=c1c2c(n(Cc3cccnc3)n1-c1ccccc1)CN(CC1CC1)CC2 | i | i | 28µM | i | i | ?
CCOCC(=O)N1CCN(c2nnnn2-c2ccccc2)CC(O)C1 (stereo not given) | i | i | i | i | i | i
Cc1noc(C)c1-c1cc2cc(CN(C)C)oc2c(NCC(C)C)n1 | i | i | 50.1µM | i | 70.8µM | i
Cc1nn(C)c(C)c1CCC(=O)N[C@@H]1CN(Cc2ccccc2)C[C@H]1CN(C)C | i | i | i | i | i | i
SMILES | NPR1 antag | Luciferase inh | 3T3 cytotox | SNCA viab count | HEK293 tox | SNCA expr inh
COc1ccccc1Nc1c2c(nc3ccc(NC(=O)c4cccc(OC)c4OC)cc13)CCCC2 | nt | nt | nt | 16µM | nt | ?
O=C(CCC1CCN(c2cc(NC3CC3)ncn2)CC1)NCc1ccccc1Cl | i | ? | ? | i | ? | 8.9µM
CS[C@H]1SC[C@@H]2C(=O)N(C)[C@H](C(C)C)C(=O)OC[C@H](NC(=O)c3cnc4ccccc4n3)C(=O)N[C@H](C)C(=O)N(C)[C@@H]1C(=O)N(C)[C@H](C(C)C)C(=O)OC[C@H](NC(=O)c1cnc3ccccc3n1)C(=O)N[C@H](C)C(=O)N2C | nt | nt | nt | 0.019µM | nt | 0.0061µM
Cc1nn2c(c1-c1ccccc1Oc1ccccc1)N(Cc1cccc(C(=O)O)c1)CCC2 | ? | ? | ? | i | ? | ?
Cc1nn2c(c1-c1ccccc1Oc1ccccc1)N(C(=O)c1ccccc1)CCC2 | i | i | 44.7µM | ? | 56.2µM | ?
CCOc1ccc(C(=O)N2[C@@H]3CC[C@H]2CC(NC(=O)c2cnc(C)cn2)C3)cc1OCC (stereo not given in full) | i | i | i | i | i | i
Cn1nc(C2CCN(C(=O)c3cnccn3)CC2)c2c1CCOC2 | i | i | i | i | i | i
COc1ccc(-c2cc(C(=O)NCC(C)C)c3c(C4CCNC4)nn(C)c3n2)cc1 (stereo not given) | nt | nt | 20µM | i | ? | i
COc1ccccc1CNC[C@H]1Cn2cc(-c3ccccc3OC)nc2CO1 | i | i | 79µM | i | 112µM | i
Fc1ccc(CN2CC[C@H](c3nc4ccc(C(F)(F)F)cc4[nH]3)C2)cc1F | ? | i | 13µM | 32µM | 10µM | 7.9µM
COC1CCN(c2cc(-c3ccccn3)nc3c(C)noc23)CC1 | i | i | ? | i | 63µM | i
Cc1ccc(-c2noc([C@@H]3C[C@@H](O)CN3CC3CC3)n2)cc1F | i | 50µM | ? | i | ? | i
O=C(O)c1ccc(CN2CC[C@@H](c3ccc4ccccc4c3)[C@H](O)C2)cc1 | i | i | i | i | i | i
Cn1cccc1C(=O)NC1CCCN(c2cc(-c3ccc(Cl)cc3)[nH]n2)C1 (stereo not given) | i | ? | 39.8µM | i | 39.8µM | i
O=C(c1cccc(F)c1)N1CCCC(Cc2noc(-c3ccccc3)n2)C1 (stereo not given) | i | i | 32µM | 3.5µM | ? | ?
CC1(c2ccccc2)N(Cc2ccccc2)C(=O)OC12CCN(C(=O)Cc1cccc(F)c1)CC2 (stereo not given) | i | i | 10µM | i | ? | ?
CCCc1noc(-c2cccn3c(CNC(=O)c4ccc(OC)cc4)nnc23)n1 | i | i | i | i | i | i
O=C(NCc1ccc2c(c1)OCO2)c1nc(-c2ccc(Cl)cc2Cl)c2ccccn12 | i | i | ? | i | 31.6µM | i
COc1c(C)cnc(Cn2c(-c3ccccc3)nc(C)c(CCO)c2=O)c1C | i | i | 45µM | i | ? | i
Cc1ccc(-c2cc(N3CCCN(C(=O)c4ccccc4C)CC3)n[nH]2)cc1C | ? | i | 39.8µM | i | 31.6µM | i
COc1ccc(CN2CC(Oc3ccc(F)c(C)c3)C2)cc1 | i | i | ? | i | 89µM | i
Cc1cc(C(=O)N(C)CC2(C)CCOCC2)nn1C | i | i | i | i | i | i

High-throughput results (PubChem)
